# In PubChem BioAssay (Tox21):
# Inconclusive results are not listed. Entries that show only a call come without a potency. Active and inactive are the calls of the source. Calls follow the shape of the dose curve; as a rule, active = well fitted cell-killing curve with a large enough effect in the repeat runs; inconclusive = weak or mixed curves, or effect the other way; inactive = flat fitted curve, though single readings scatter.
# Test: qHTS assay to identify small molecule agonists of the sonic hedgehog signaling (Shh) pathway - cell viability counter screen (AID 1259366); also: nearly all actives have a fitted effect of over 50% in size
# Settings: NIH/3T3 Gli1-Luc viability, CellTiter-Fluor, 24 h; series mostly up to 92.4 µM
# Description: National Center for Advancing Translational Sciences [NCATS]
# NIH Chemical Genomics Center [NCGC]
# U.S. Environmental Protection Agency [EPA]
# National Institutes of Environmental Health Sciences [NIEHS]
# National Toxicology Program [NTP]
# U.S. Food and Drug Administration [FDA]
# The sonic hedgehog (Shh) pathway is essential for normal embryonic development. Dysregulation of the Shh pathway can cause severe developmental defects in organs. Therefore chemicals that interfere with the pathway are potential developmental toxicants. A cell line designated 3T3Gli1-Luc (DMB/OARSA/CFSAN/FDA, Laurel, MD), a NIH/3T3 derived clone containing stably integrated Gli1-Luc reporter is used to detect chemical interference of the Shh pathway, by changes in the expression of the firefly Luc gene under the control of the Gli1 transcriptional response element. This cell line was used to screen Tox21 libraries for identifying and prioritizing the potential developmental toxicants that interfere Shh pathway. The cytotoxicity of the compounds was tested in parallel by measuring the cell viability using CellTiter-Fluor assay system (Promega, Madison, WI) in the same wells.
# Tox21 Assay Protocol Summary:
# 3T3 Gli1-Luc cells were dispensed at 2,000 per well in 5uL of culture medium into white solid bottom 1536-well plates (Greiner Bio-One, Monroe, NC) using a Multidrop Combi (Thermo Scientific, Waltham, MA) dispenser. The assay plates were incubated at 37 C and 5% CO2 for 4hr, and then 23nL of compounds dissolved in DMSO and positive control were transferred using a Pintool station (Wako, San Diego, CA). The assay plates were incubated at 37C and 5% CO2 for 24hr. For viability read, after 23hr of compound treatment, 1uL of CellTiter-Fluor reagent (Promega Corporation, Madison, WI) was added to each well of the assay plates using Flying Reagent Dispenser (FRD, Aurora Discovery, San Diego, CA) and incubated the assay plates at 37C for 1hr. The fluorescence signal was quantified using a ViewLux plate reader (Perkin Elmer, Shelton, CT).
# Potency is read from the fitted curve at half-maximal effect.
SMILES,Potency,"viability change, negative = cytotoxic"
CCN(CC)C(=O)N[C@@H]1C=C2c3cccc4[nH]cc(c34)C[C@@H]2N(C)C1,inactive,–
O=C(Nc1ccc(F)cc1F)c1cccnc1Oc1cccc(C(F)(F)F)c1,inactive,–
CCC[CH2][Sn]([CH2]CCC)([CH2]CCC)[CH2]CCC,13.7 µM (active),–
Cc1cc(C2CC2)nc(Nc2ccccc2)n1,48.6 µM (active),–
c1ccc(N=NNc2ccccc2)cc1,inactive,–
O=C(Cl)c1ccccc1F,inactive,–
CCN(CC)CCN1C(=O)CN=C(c2ccccc2F)c2cc(Cl)ccc21,inactive,–
CC(=O)[O-].CC(=O)[O-].CC(=O)[O-].[Sb+3],–,5.24% [at 3.27 µM] (inactive)
CCOP(=S)(OCC)Oc1cc(C)nc(N(CC)CC)n1,inactive,–
ClC1=C(Cl)[C@]2(Cl)[C@H]3[C@H]([C@@H]4C=C[C@H]3C4)[C@@]1(Cl)C2(Cl)Cl,inactive,–
CCOC(=O)CCN(SN(C)C(=O)Oc1cccc2c1OC(C)(C)C2)C(C)C,inactive,–
O=C(N[C@H]1N=C(c2ccccc2F)c2cccc3c2N(CC3)C1=O)c1cc2ccccc2[nH]1,inactive,–
COC(=O)c1ccccc1S(=O)(=O)NC(=O)Nc1nc(C)nc(OC)n1,inactive,–
O=[N+]([O-])c1ccccc1-c1ccccc1,inactive,–
C[N+]1(C)[C@@H]2CC[C@H]1CC(OC(=O)C(CO)c1ccccc1)C2 (stereo not given in full),inactive,–
COP(=O)(OC)Oc1ccc([N+](=O)[O-])cc1,inactive,–
CN(C)CCc1c[nH]c2ccccc12,inactive,–
Oc1ccc([C@H]2CNCc3c2ccc(O)c3O)cc1O,inactive,–
CCCCn1cc[n+](C)c1 (tested in a mixture with another compound),inactive,–
CCCN,inactive,–

SMILES,Potency,"viability change, negative = cytotoxic"
CCCCCCCc1ccc(O)cc1,inactive,–
C=C(C)C(=O)[O][Sn]([CH2]CCC)([CH2]CCC)[CH2]CCC,0.172 µM (active),–
CO/N=C(\C(=O)OC)c1ccccc1CO/N=C(\C)c1cccc(C(F)(F)F)c1,inactive,–
CC(C)[C@@H](Nc1ccc(C(F)(F)F)cc1Cl)C(=O)OC(C#N)c1cccc(Oc2ccccc2)c1 (stereo not given in full),inactive,–
C#CCO,inactive,–
CCOP(=O)(Sc1ccccc1)Sc1ccccc1,inactive,–
CCCCN(CCCC)C(=S)S,inactive,–
[Cl-].[Cl-].[Sn+2],inactive,–
O=[N+]([O-])c1cccc2cccc([N+](=O)[O-])c12,inactive,–
COC(=O)/C=C(\C)OP(=O)(OC)OC,inactive,–
ClC(Cl)C(Cl)(Cl)Cl,inactive,–
CC(=O)O.CC(=O)O.CC(=O)O.CC(=O)O.CC(=O)O.CC(=O)O.CC(=O)O.O.O.[Cr].[Cr].[Cr],inactive,–
CCCCON=O,inactive,–
COc1ccc2c(c1OC)C(=O)O[C@@H]2[C@H]1c2cc3c(cc2CCN1C)OCO3,2.41 µM (active),–
Brc1ccc(Oc2ccc(Br)cc2Br)c(Br)c1,inactive,–
CCC(OC(C)=O)C(CC(C)NC)(c1ccccc1)c1ccccc1 (stereo not given),34.7 µM (active),–
O.O.O.O.O.O.O=S(=O)([O-])[O-].[Ni+2],inactive,–
COP(=S)(OC)Oc1ccc([N+](=O)[O-])c(C)c1,inactive,–
CCC(C)Nc1c([N+](=O)[O-])cc(C(C)(C)C)cc1[N+](=O)[O-] (stereo not given),inactive,–
Cc1cc2c3c(c1)C(c1ccccc1)=N[C@@H](NC(=O)c1ccncc1)C(=O)N3CC2,inactive,–
